# Test results taken from PubChem BioAssay (Tox21).
# Records with an inconclusive call do not appear. A call without a number means that no potency is given here. Active and inactive are the calls of the source. Calls come from the whole dose curve.
# Assay: qHTS assay to identify small molecule antagonists of the sonic hedgehog signaling (Shh) pathway (AID 1259369); note: nearly all actives have a fitted effect of over 45% in size
# Details: NIH/3T3 Gli1-Luc reporter, Shh antagonist, luminescence 24 h; series mostly up to 92.4 µM
# Source text: U.S. Tox21 Program National Center for Advancing Translational Sciences [NCATS] NIH Chemical Genomics Center [NCGC] U.S. Environmental Protection Agency [EPA] National Institutes of Environmental Health Sciences [NIEHS] National Toxicology Program [NTP] U.S. Food and Drug Administration [FDA] Tox21 Assay Overview: The sonic hedgehog (Shh) pathway is essential for normal embryonic development. Dysregulation of the Shh pathway can cause severe developmental defects in organs. Therefore chemicals that interfere with the pathway are potential developmental toxicants. A cell line designated 3T3Gli1-Luc (DMB/OARSA/CFSAN/FDA, Laurel, MD), a NIH/3T3 derived clone containing stably integrated Gli1-Luc reporter is used to detect chemical interference of the Shh pathway, by changes in the expression of the firefly Luc gene under the control of the Gli1 transcriptional response element. This cell line was used to screen Tox21 libraries for identifying and prioritizing the potential developmental toxicants that interfere Shh pathway. Conditioned medium-stimulated mode was used to screen for chemicals inhibiting Shh signaling.
# Tox21 Assay Protocol Summary: 3T3 Gli1-Luc cells were dispensed at 2,000 per well in 5uL of culture medium into white solid bottom 1536-well plates (Greiner Bio-One, Monroe, NC) using a Multidrop Combi (Thermo Scientific, Waltham, MA) dispenser. The assay plates were incubated at 37 C and 5% CO2 for 4hr, and then 23nL of compounds dissolved in DMSO and positive control were transferred using a Pintool station (Wako, San Diego, CA). The compound transfer was followed by the addition of 1ul conditioned medium or assay buffer using two separate tips of Flying Reagent Dispenser (FRD, Aurora Discovery, San Diego, CA). The assay plates were incubated at 37C and 5% CO2 for 24hr. For luciferase read, 4uL of Amplite Luciferase reporter gene assay reagent (AAT Bioquest, Inc. Sunnyvale, CA) was added to each well of the assay plates using FRD and incubated at room temperature for 30min. The luminescence signal was measured using a ViewLux plate reader (Perkin Elmer, Shelton, CT).
Structure (SMILES),Potency,"activity change, negative = inhibition"
CCOCCOCCOC(C)=O,inactive,–
CN(C)CCCN(C)C,–,5.84% [at 8.39 µM] (inactive)
O=c1c(O)c(O)c1=O,inactive,–
Cc1ccc2ccccc2n1,inactive,–
CCCCCCC(O)CO (stereo not given),inactive,–
CC/C=C\CCCCCCCCCCOC(C)=O,inactive,–
CCC(C)c1nccnc1OC (stereo not given),inactive,–
CCCCC(CC)CCC(CC(C)C)OS(=O)(=O)O (stereo not given),inactive,–
Cc1ccc2cccnc2c1,inactive,–
C=C(C)C(=O)OCCOC1CC2CC1C1C=CCC21 (stereo not given),inactive,–
CCCOc1ccc(C(=O)OCCN(CC)CC)cc1N,inactive,–
O=C1c2ccccc2C(=O)N1CO,inactive,–
Cc1cc2c(cc1CC(=O)c1sccc1S(=O)(=O)Nc1onc(C)c1Cl)OCO2,inactive,–
CC(C)(O)c1ccc(C(C)(C)O)cc1,inactive,–
COC(=O)/C=C(\C)CCC=C(C)C,inactive,–
N=C(N)S(=O)O,inactive,–
Cc1ccc(S(=O)(=O)NC(=O)NN2CC3CCCC3C2)cc1 (stereo not given),inactive,–
N=C(N)N1CCc2ccccc2C1,–,18.9% [at 8.39 µM] (inactive)
CNC(C)=O,inactive,–
O=S(=O)(O)c1ccc(Cl)cc1,inactive,–

Structure (SMILES),Potency,"activity change, negative = inhibition"
CCCCCCCC(=O)N(C)C,inactive,–
N[C@H]1C(O)O[C@H](CO)[C@@H](O)[C@@H]1O (stereo not given in full),inactive,–
CC(=O)SC[C@@H](C)C(=O)N1CCC[C@H]1C(=O)N[C@@H](Cc1ccccc1)C(=O)O,inactive,–
CCCCc1ccc(Cl)cc1,inactive,–
CC(=O)Oc1ccc(C(C)=O)cc1,inactive,–
CCOC(=O)CC,inactive,–
NC(=O)CC[C@@H](N)C(=O)O,inactive,–
CCCC[O][Al]([O]CCCC)[O]CCCC,inactive,–
N#Cc1ccccc1C#N,inactive,–
C=CC(C)(CCC=C(C)C)OC(=O)C(C)C (stereo not given),inactive,–
CC(=O)OC/C=C(/C)CCC=C(C)C,inactive,–
O=C(O)Cc1c(Cl)ccc(Cl)c1Cl,inactive,–
CC(=O)c1ccc(O)c(C(N)=O)c1,inactive,–
Cc1ccc(O)c([N+](=O)[O-])c1,inactive,–
C=CCON/C(CCC)=C1\C(=O)CC(C)(C)C(C(=O)OC)=C1O,inactive,–
CCCCCCCCC1CO1 (stereo not given),inactive,–
CCOC(=O)CN1CCCC1=O,inactive,–
CCCCCCCCCCCBr,inactive,–
COc1cc(NS(=O)(=O)c2ccc(N)cc2)ncn1,inactive,–
COC(=O)N/N=C/c1c[n+]([O-])c2ccccc2[n+]1[O-],inactive,–
